Shiga inhibitor: blocks Shiga toxin action in Vero cells; inhibition, % at 38.7 µM; 290,000 tested, 9.2% active; Vero cells, Shiga toxin protein synthesis inhibition reporter; in the data active = inhibition mostly above about 28%, no sharp cut-off; inactive = mostly below about 43%; also: 0% is about no effect
Giardia FBPA inh: Giardia lamblia aldolase inhibition; purified Giardia FBPA; Potency, µM (titrated, usually from 59.6 µM), for the others: at the highest dose activity, negative = inhibition, most hits filed as inhibitors; 290,000 tested, 0.71% active; also: potency is read from the fitted curve at half-maximal effect; % is scaled to controls: 0 for no effect and ±100 for the full control effect; nearly all actives have a fitted effect of over 55% in size
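Giardia FBPA (40 nM reagent) was preincubated 10 min at RT with compound (up to 57.5 uM final), then substrate plus GAPDH/TPI/NAD/arsenate coupling system with diaphorase/resazurin was added; resorufin fluorescence (525/598 nm) was read after 20 min.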
LmPK inhibitor: LmPK (Leishmania mexicana) enzyme inhibition. Potency, µM (series often up to 57.5 µM), without a hit: top-dose activity change, negative = inhibition, most hits filed as inhibitors. 290,000 tested, 0.37% active. purified LmPK, Kinase-Glo ATP luminescence, 1 h. Q27686; also: potency is read from the fitted curve at half-maximal effect; % is scaled to controls: 0 for no effect and ±100 for the full control effect
Target sequence (Q27686 whole entry, looked up): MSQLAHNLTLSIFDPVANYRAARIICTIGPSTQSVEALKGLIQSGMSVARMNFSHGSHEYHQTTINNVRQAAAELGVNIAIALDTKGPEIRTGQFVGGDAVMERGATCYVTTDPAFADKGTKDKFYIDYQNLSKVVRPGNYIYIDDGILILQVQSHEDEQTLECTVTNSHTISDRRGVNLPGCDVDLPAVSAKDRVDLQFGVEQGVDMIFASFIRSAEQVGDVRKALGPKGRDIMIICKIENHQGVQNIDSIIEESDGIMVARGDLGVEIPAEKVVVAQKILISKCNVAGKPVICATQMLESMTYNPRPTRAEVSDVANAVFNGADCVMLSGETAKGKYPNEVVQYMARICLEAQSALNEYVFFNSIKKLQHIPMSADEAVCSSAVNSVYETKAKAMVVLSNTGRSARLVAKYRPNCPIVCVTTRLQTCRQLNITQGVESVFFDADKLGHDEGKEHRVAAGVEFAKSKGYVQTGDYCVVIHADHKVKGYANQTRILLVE
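In 50 mM imidazole pH 7.2 with 7 mM MgCl2, LmPK (0.1 nM) turned over PEP (0.5 mM) and ADP (0.1 mM) for 1 h at room temperature. Luciferase read-out of ATP.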
CHX counter: affects cycloheximide protein synthesis inhibition readout, counter-screen; cell reporter, cycloheximide protein synthesis inhibition counterscreen; max response, %; 300,000 tested, 12% active; AID 2314; in the data active = max response mostly above about 13%, no sharp cut-off; inactive = mostly below about 14%; also: read at 38.3 µM for the half of the compounds with a filed dose; 0% is about no effect
RE007 growth inh: less growth of the S. pombe RE007 Vpr strain; S. pombe RE007 Vpr strain, BacTiter-Glo ATP luminescence, 24 h; Potency, µM (top dose mostly 92.2 µM), without a hit: at the top dose activity change, negative = less growth, usual class: inhibitors; 360,000 tested, 0.21% active; AID 651644; active = well fitted falling curve with a large enough effect; inconclusive = small, poorly fitted or top-dose-only effect; inactive = no such curve, though single readings can be large or run the other way; also: potency is read from the fitted curve at half-maximal effect; % is scaled to controls: 0 for no effect and ±100 for the full control effect; nearly all actives have a fitted effect of over 50% in size
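Fission yeast strain RE007, carrying one chromosomally integrated HIV-1 vpr copy, was seeded at OD 0.01 in PMG+AL medium with 23 nL pinned compound. After 24 h at 30 °C and 99% humidity, viability was read by BacTiter-Glo luminescence.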
TbPYK inhibitor: inhibitors of Trypanosoma brucei pyruvate kinase; Q57TT1; TbPYK enzyme, Kinase-Glo Plus ATP luminescence, 45 min; Potency, µM (highest dose often 76.8 µM), for inactives: top-dose activity, negative = inhibition, most hits filed as inhibitors; 410,000 tested, 0.12% active; also: potency is read from the fitted curve at half-maximal effect; % is scaled to controls: 0 for no effect and ±100 for the full control effect; nearly all actives have a fitted effect of over 50% in size
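Screened from lowest to highest concentration, compounds were pinned into TbPYK/substrate mixtures, and ADP (130 uM final) was added. Plates sat at room temperature for 45 min prior to Kinase-Glo Plus detection by luminescence.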
Numbers without * were called inactive; ? = inconclusive; nt = no result shown; + = active, no number; [ ] = dose if it differs, or a comment. Many of the other results were omitted from the sample, so hits are more common in it than they were. Unless noted, calls follow the shape of the dose curve; as a rule, active = well fitted curve in the direction sought with a large enough effect; inconclusive = small, poorly fitted or top-dose-only effect, or another doubt; inactive = no such curve, though single readings can be large; an effect the other way counts as inactive or inconclusive.

SMILES	Shiga inhibitor	Giardia FBPA inh	LmPK inhibitor	CHX counter	RE007 growth inh	TbPYK inhibitor
CCCCOc1ccc(-c2nnn(C(C)C(=O)OCC)n2)cc1 (configuration not stated)	32.6	-4.4%	-0.1%	8.4	-13.8%	-0.8%
N=c1oc2ccc(Br)cc2cc1C(=O)NCc1ccc(F)cc1	8.9	nt	-9.5%	22.6*	5.2%	-13.9%
Nc1nnc(-c2ccc(Cl)cc2Cl)s1	57.7*	-3.7%	-10.5%	23.2*	14.1%	1.7%
CCn1cc(C(=O)N2CCN(c3ccccc3)CC2)c(=O)c2cc(S(=O)(=O)N3CCC(C)CC3)ccc21	nt	nt	nt	nt	nt	-4.3%
Cc1ccc(OCCOC(=O)c2cccc(S(=O)(=O)N3CC(C)OC(C)C3)c2)cc1 (configuration not stated)	nt	nt	nt	nt	0.5%	-7.0%
CN(CC(=O)NCCc1ccccc1)Cc1ccco1	98.8*	0.5%	-1.7%	32.3*	119.1%	1.4%
Cc1ccc(/C=N/NC(=O)c2csc(C)c2)o1	+	-0.4%	-0.7%	22.8*	-3.6%	-0.8%
Cc1ccc2c(c1)COc1c3ccc(C(=O)N4CCCCC4)cc3nn1-2	64.5	6.3%	-25.4%	34.3*	-21.5%	-12.0%
C/C(=N\NC(=O)c1ccc2c(c1)OCO2)c1ccco1	15.1	-2.0%	-4.4%	16.5	15.9%	?
O=C(CNC(=O)c1ccccc1F)N/N=C/c1ccc2c(c1)OCO2	54.6*	-3.3%	0.4%	44.8*	-11.9%	0.6%
CCOC(=O)c1cnn(-c2cccc(F)c2)c1C1CCNCC1	nt	nt	nt	nt	nt	5.6%
CCc1cc(=O)oc2c(C)c3c(cc12)CN(CCc1ccccc1OC)CO3	nt	nt	nt	nt	nt	0.0%
CCn1nc(C)c(/C=N/NC(=S)Nc2ccc(Cl)cc2Cl)c1C	+	-3.5%	6.6%	11.0	-9.0%	-5.6%
Cc1cc(C(=O)Nc2sc3c(c2C#N)CCC(C)C3)cs1 (configuration not stated)	126.1*	0.4%	-11.0%	38.5*	7.5%	-5.0%
CSc1ccccc1C(=O)Nc1ncc(C)s1	17.1	-0.2%	1.6%	4.9	-25.1%	4.4%
COc1ccc(CCN(C)CCCN2CCc3cc(OC)c(OC)cc3CC2=O)cc1OC	-4.8	1.1%	nt	3.5	nt	-4.8%
N#C/C(=C/c1cc(Br)cs1)C(=O)NCC1CCCO1 (configuration not stated)	-10.3	nt	0.6%	5.0	-18.6%	-4.9%
C/C(=N\NC(=O)c1nnn(-c2nonc2N)c1C)c1ccc(OCc2ccccc2)cc1	56.9*	nt	7.1%	21.9*	-1.7%	0.6%
CCCOc1ccc(/C=N/NC(=S)Nc2ccccc2[N+](=O)[O-])c(O)c1	75.5*	22.9%	4.1%	92.9*	4.7%	1.0%
COC(=O)c1cc(-c2ccc(OC)cc2)on1	12.4	5.5%	-2.8%	-2.7	-19.7%	3.3%
Cc1ccc(OCC(=O)O/N=C(\N)c2ccncc2)c(C)c1	113.6*	4.4%	-2.6%	32.8*	-1.7%	-4.2%
COc1ccccc1N(CC(=O)N1CCCC1)S(=O)(=O)c1cc([N+](=O)[O-])ccc1Cl	nt	nt	nt	nt	-6.0%	0.9%
C[C@@H]1CN([C@H](C)CO)C(=O)CCCn2nncc2CO[C@H]1CN(C)C(=O)Nc1ccc(N2CCN(C)CC2)cc1	nt	nt	nt	nt	-1.1%	-3.3%
CCCn1c(-c2ccc(S(=O)(=O)N3CCOCC3)cc2)csc1=Nc1ccc(OCC)cc1	nt	nt	nt	nt	nt	-0.5%
CC(=O)OCC1CC(COC(C)=O)C(COC(C)=O)CC1COC(C)=O (configuration not stated)	nt	nt	nt	nt	0.7%	2.8%
SMILES	Shiga inhibitor	Giardia FBPA inh	LmPK inhibitor	CHX counter	RE007 growth inh	TbPYK inhibitor
O=C(CCS(=O)(=O)c1ccc(F)cc1)N1CCOCC1	46.0*	7.2%	-1.3%	14.5*	21.3%	-6.1%
CC(=O)N1CCc2c(sc3c2c(=O)n(-c2ccccc2C)c(=O)n3CC(=O)Nc2ccccc2)C1	nt	nt	nt	nt	nt	-7.1%
Cc1nnc(SCC(=O)Nc2cccc(S(=O)(=O)NC3=NCCCCC3)c2)n1Cc1ccccc1	-4.1	5.0%	1.7%	-1.3	-12.1%	-1.1%
Cc1ccc2cc(C#N)c(SCC(=O)N3CCCC3)nc2c1	27.0	1.2%	8.9%	22.2*	-20.0%	-14.9%
Cc1cc(C)cc(-c2nnc(SCc3ccc(C(=O)O)cc3)o2)c1	54.8	-1.9%	-7.8%	-1.3	11.9%	0.8%
O=C(N/N=C/c1cccc(Cl)c1)c1c(O)c2c([nH]c1=O)CCCC2	46.5	0.4%	2.3%	18.2*	5.5%	0.9%
COc1cccc(C(c2sc3nc(-c4ccco4)nn3c2O)N2CCN(C)CC2)c1 (configuration not stated)	nt	nt	nt	nt	nt	-2.3%
Cc1occc1C(=O)Nc1ccc(Br)cc1F	52.2*	3.8%	-13.8%	50.9*	-19.5%	-8.0%
O=C(CCc1c[nH]c2ccccc12)N1CCCC1	13.5	-14.8%	0.2%	-3.2	-9.8%	2.0%
COc1ccc(C2N(C(=O)c3ccccc3)CCN2C(=O)c2ccc(C)cc2)cc1 (configuration not stated)	-5.0	0.0%	5.4%	-5.0	0.6%	6.9%
CC(=O)N1N=C(c2ccccc2)CC1c1ccccc1[N+](=O)[O-] (configuration not stated)	-6.0	-20.9%	1.1%	14.0	-19.3%	-9.7%
COC(=O)C1CC(=O)N(c2ccc(OCc3ccccc3Cl)cc2)C1 (configuration not stated)	nt	5.0%	-0.4%	1.4	-1.3%	-3.0%
C[C@H]1[C@@H]2Cc3ccc(O)cc3[C@]1(C)CCN2C	nt	nt	nt	nt	nt	-9.5%[386 µM]
O=C1CC(NNC(=O)c2cccc(F)c2)C(=O)N1 (configuration not stated)	23.9	-6.9%	4.0%	10.8*	2.3%	-5.6%
CC(CCN(C)C)OC(=O)c1ccc(C(C)c2ccccc2)o1 (configuration not stated)	50.2	-2.3%	7.0%	18.4*	79.8%	-0.3%
COc1ccc(-c2ccc(SCC(=O)c3cccs3)nn2)cc1OC	55.7*	-7.1%	0.6%	14.7	3.1%	-3.3%
COc1ccc(-n2cnc3sc(-c4ccccc4)cc3c2=O)cc1	42.6	0.7%	4.0%	43.1*	10.8%	3.5%
CC1CCN(CCOc2ccc(OCc3ccccc3)cc2)CC1	54.0*	-25.2%	-2.6%	39.1*	6.4%	11.3%
COCCn1c(=O)c(-c2ccccc2)nc2cnc(N3CCN(C)CC3)nc21	nt	3.8%	nt	nt	nt	nt
COc1ccc(C(=O)N2CCCC(Nc3ccc(C)c(C)c3)C2)cc1F (configuration not stated)	47.2	2.8%	1.6%	29.6*	-3.4%	3.1%
O=C(CC1NCCc2ccccc21)Nc1ccccc1Cl (configuration not stated)	39.2	0.9%	1.2%	26.0*	0.1%	-2.4%
O=C(Oc1ccccc1)c1cc2ccccc2o1	12.1	0.2%	-26.9%	8.5	-9.1%	-9.6%
CC(C)C(NC(=O)C(NC(=O)C1OC2OC(C)(C)OC2C2OC(C)(C)OC12)C(C)C)C(=O)O (configuration not stated)	31.1*	0.6%	-2.1%	15.0*	-22.2%	2.0%
COc1cccc(C(NC(C)=O)c2nc(-c3cccc(F)c3)cs2)c1 (configuration not stated)	nt	nt	nt	nt	20.1%	0.1%
Cc1cc([N+](=O)[O-])ccc1NC(=O)c1cccc(NC(=O)C(C)C)c1	107.9*	-1.0%	-1.7%	15.5*	58.4%	0.0%
Cc1c(C(=O)N2CCc3ccccc3C2)oc2ccccc12	74.1*	nt	1.4%	38.6*	3.1%	0.8%
